For seven compounds, Potency results are on record in PubChem BioAssay (Tox21).

Test [1] can be described thus: Nuclear factor erythroid 2-related factor 2/antioxidant responsive element (Nrf2/ARE) small molecule agonists: qHTS cell viability counter screen in human keratinocytes (AID 1919968; active = well fitted curve in the direction sought with a large enough effect in the repeat runs; an effect the other way counts as inactive or inconclusive; also: nearly all actives have a fitted effect of over 55% in size; also: potency is read from the fitted curve at half-maximal effect). Put shortly:
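CellTiter-Fluor fluorescence, read 1 h after reagent, gave viability in the same wells as the ARE-luciferase assay. KeratinoSens cells (1,500/well) had 23 h compound exposure at 37 C/5% CO2 following 5 h plating.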
(In general: Quantitative high-throughput screening tests each substance at several concentrations.)

A short description of test [2]: Nuclear factor erythroid 2-related factor 2/antioxidant responsive element (Nrf2/ARE) small molecule agonists: luciferase reporter gene qHTS assay in human keratinocytes (AID 1919969; also: nearly all actives have a fitted effect of over 35% in size; also: potency is read from the fitted curve at half-maximal effect). (In a reporter assay the amount or activity of a reporter protein is the signal.)
The target of test [3] is KiSS-1 receptor (Homo sapiens) (UniProt Q969F8). As to the kind of experiment: Human kisspeptin (KISS1R) small molecule agonists, calcium flux assay in KISS1R-HEK293 cells (AID 1920064; active = well fitted curve in the direction sought with a large enough effect in the repeat runs; an effect the other way counts as inactive or inconclusive). Put shortly: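 Agonist mode: intracellular calcium rise tracked at 1 s intervals over 3 min (480/540 nm) immediately after compound addition to dye-loaded KISS1R-HEK293 stable cells. Each compound tested at 15 concentrations in triplicate.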
KiSS-1 receptor (Homo sapiens), sequence (Q969F8 whole entry, looked up): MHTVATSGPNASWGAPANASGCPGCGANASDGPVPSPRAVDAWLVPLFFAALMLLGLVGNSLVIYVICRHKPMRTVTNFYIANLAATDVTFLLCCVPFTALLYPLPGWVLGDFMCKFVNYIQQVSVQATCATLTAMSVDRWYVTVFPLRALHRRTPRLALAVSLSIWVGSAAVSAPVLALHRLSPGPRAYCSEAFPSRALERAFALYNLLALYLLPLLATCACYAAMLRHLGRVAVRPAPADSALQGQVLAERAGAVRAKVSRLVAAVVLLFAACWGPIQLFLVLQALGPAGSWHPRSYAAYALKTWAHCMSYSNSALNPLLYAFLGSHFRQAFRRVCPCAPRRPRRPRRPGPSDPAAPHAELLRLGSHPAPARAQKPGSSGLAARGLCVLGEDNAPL

The nature of test [4]: G protein-coupled receptor (GPCR) small molecule agonists, calcium flux assay: HEK293 wild type cell line counter screen (AID 1920065). Put shortly:
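Calcium flux counter screen: compound added in agonist mode at 15 concentrations in triplicate to dye-loaded parental HEK293 cells. Fluorescence (480/540) read kinetically for 3 min; ATP served as positive control.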
In general terms: A change in cytosolic calcium serves as a functional read-out for many receptors and channels.

A short description of test [5]: p53 small molecule agonists, cell-based qHTS assay with human liver microsomes (AID 1963577).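 Also: p53 response element beta-lactamase reporter cells with liver microsomes plus NADPH.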 Put shortly: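 With metabolic activation: human liver microsomes (0.5 mg/mL final) plus NADPH (0.5 mg/mL final) added alongside compounds to p53RE-bla cells; 16 h 37 C exposure; beta-lactamase read by LiveBLAzer fluorescence.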
The nature of test [6]: p53 small molecule agonists, cell-based qHTS assay with rat liver microsomes: qHTS cell viability counter screen (AID 1963580). Also: nearly all actives have a fitted effect of over 45% in size. In short, it runs like this:
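Cytotoxicity counter screen: intracellular ATP read by CellTiter-Glo luminescence in the p53 reporter wells. HCT-116 p53RE-bla cells were treated for 16 h at 37 C alongside rat liver microsomes and NADPH, each 0.5 mg/mL final.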

Test [7] is described as follows: p53 small molecule agonists, cell-based qHTS assay (AID 1963582; active = well fitted activation curve with a large enough effect in the signal ratio in the repeat runs, not every such curve was filed as active; the % refers to the signal ratio). In short, it runs like this:
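Read-out is beta-lactamase FRET fluorescence after 2 h at room temperature with LiveBLAzer B/G substrate. p53 response element-bla cells were treated 16 h at 37 C with compounds in DMSO, added 5 h after seeding.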

Test [8] deals with 5-hydroxytryptamine receptor 2A (Homo sapiens) (UniProt P28223). As to the kind of experiment: 5-hydroxytryptamine receptor 2A (HTR2A) small molecule antagonists, cell-based qHTS assay (AID 1963586). Also: nearly all actives have a fitted effect of over 45% in size. Put shortly: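 CHO cells stably expressing human HTR2A were plated for 18 h at 37 C, then loaded with calcium dye for 1 h. Compounds were preincubated 5 min at room temperature before DOI (4 nM solution) was added. Kinetic fluorescence was read for 3 min.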
5-hydroxytryptamine receptor 2A (Homo sapiens), sequence (P28223 whole entry, looked up): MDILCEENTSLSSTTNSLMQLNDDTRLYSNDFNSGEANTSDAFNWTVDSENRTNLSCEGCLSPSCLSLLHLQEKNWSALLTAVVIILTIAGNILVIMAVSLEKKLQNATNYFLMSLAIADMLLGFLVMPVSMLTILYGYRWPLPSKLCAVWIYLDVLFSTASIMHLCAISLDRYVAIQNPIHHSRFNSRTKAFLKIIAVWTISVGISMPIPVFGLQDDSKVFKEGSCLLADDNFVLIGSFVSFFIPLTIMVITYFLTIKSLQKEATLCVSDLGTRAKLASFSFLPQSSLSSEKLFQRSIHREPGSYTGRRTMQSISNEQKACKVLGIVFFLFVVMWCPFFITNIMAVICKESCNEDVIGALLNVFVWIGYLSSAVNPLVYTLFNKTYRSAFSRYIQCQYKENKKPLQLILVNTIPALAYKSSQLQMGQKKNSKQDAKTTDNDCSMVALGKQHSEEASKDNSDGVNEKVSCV

Test [9] has the same target. Kind of test: 5-hydroxytryptamine receptor 2A (HTR2A) small molecule agonists, cell-based qHTS assay (AID 1963587). Also: nearly all actives have a fitted effect of over 30% in size. Put shortly:
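Kinetic calcium-flux fluorescence (2 min, 1 sec intervals) after compound addition in agonist mode. HTR2A-CHO cells were cultured 18 h, then dye-loaded 1 h at 37 C.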

Test [10] concerns the target Muscarinic acetylcholine receptor M1 (Homo sapiens) (UniProt P11229). Kind of test: Cholinergic receptor muscarinic 1 (CHRM1) small molecule antagonists, cell-based qHTS assay (AID 1963588). Also: nearly all actives have a fitted effect of over 40% in size. In short, it runs like this:
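Compounds were tested at 15 concentrations in three independent runs. Dye-loaded CHRM1-CHO cells were exposed 5 min at room temperature before stimulation by acetylcholine added at 50nM. Intracellular calcium was read kinetically on FDSS for 3 min.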

The target is the same in test [11]. As to the kind of experiment: Cholinergic receptor muscarinic 1 (CHRM1) small molecule agonists, cell-based qHTS assay (AID 1963589). Also: nearly all actives have a fitted effect of over 35% in size. In short, it runs like this:
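Agonist-mode calcium-flux screen: compounds at 15 concentrations, three independent runs, were pin-transferred onto dye-loaded human CHRM1-CHO cells. Fluorescence was then recorded kinetically every second over minutes.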

Test [12] is described as follows: cAMP Responsive Elements (CRE) small molecule agonists, cell-based qHTS assay (AID 1963590). Put shortly: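 Agonist mode: compound added to CRE-bla HEK 293T cells (2,000/well, 18 h after plating) for 3 h at 37 C/5% CO2. Reporter activity detected via FRET beta-lactamase substrate, 2 h room-temperature loading.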
Test [13] can be described thus: cAMP Responsive Elements (CRE) small molecule antagonists, cell-based qHTS assay (AID 1963591; active = well fitted inhibition curve with a large enough effect in the signal ratio in the repeat runs, not every such curve was filed as active; the % refers to the signal ratio). Put shortly: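 Antagonist mode: compounds are added alongside the adenylyl cyclase activator NKH477 (0.25 uM final) to CRE-bla HEK293T cells for 3 h. LiveBLAzer FRET substrate, 2 h at room temperature, reports bla expression.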
Test [14] concerns the target Beta-2 adrenergic receptor (Homo sapiens) (UniProt P07550). As to the kind of experiment: Adrenergic beta2 receptor (ADRB2) small molecule antagonists, cell-based qHTS assay (AID 1963592). Also: series mostly up to about 92 µM; nearly all actives have a fitted effect of over 50% in size. Put shortly:
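Assay format: CHO-ADRB2 cells, 18-20hr seeding at 37C/5% CO2, then compound plus 1nM isoproterenol agonist mix for 0.5hr RT. Homogeneous time-resolved fluorescence cAMP detection after 1hr, expressed as 665/615 nm ratio.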

Test [15] shares this target. As to the kind of experiment: Adrenergic beta2 receptor (ADRB2) small molecule agonists, cell-based qHTS assay (AID 1963593). Also: potency is read from the fitted curve at half-maximal effect.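 As to activation: CHO cells stably overexpressing human ADRB2.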 In short, it runs like this:
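CHO cells stably over-expressing ADRB2 were plated overnight at 37C, then dosed with compounds plus a stimulation mix containing 100uM IBMX and 25uM Ro-20-1724 for 0.5hr at room temperature. cAMP was measured by HTRF competition, 1hr.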

The target in test [16] is D(2) dopamine receptor (Homo sapiens) (UniProt P14416). As to the kind of experiment: Dopamine D2 receptor (DRD2) small molecule agonists, cell-based qHTS assay (AID 1963594). Also: nearly all actives have a fitted effect of over 35% in size. Put shortly:
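cAMP accumulation in DRD2-HEK293 cells measured by HTRF after 1 h detection; compounds added 10 min before NKH477 (200nM […]) forskolin-analogue stimulation, 30 min at room temperature, with Ro20-1724 present at 0.1 mM final.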

Test [17] shares this target. Kind of test: Dopamine D2 receptor (DRD2) small molecule antagonists, cell-based qHTS assay (AID 1963595; active = well fitted inhibition curve with a large enough effect in the signal ratio in the repeat runs, with a control signal flat; the % refers to the signal ratio). In short, it runs like this:
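Cells were plated and grown for 24 h at 37 °C. Ro20-1724 (0.1 mM final) went in first, then compound for 10 min. NKH477 (200 nM) with quinpirole (12 nM) followed for 30 min at RT, then HTRF detection reagents for 1 h.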

Test [18] can be described thus: p53 small molecule agonists, cell-based qHTS assay with rat liver microsomes (AID 1963578). Put shortly:
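Metabolic activation by rat liver microsomes and NADPH, each 0.5 mg/mL final, added right after compounds to p53RE-bla reporter cells (4,000/well, plated 5 h earlier). 16 h at 37 C, then LiveBLAzer substrate for 2 h at room temperature in the dark; fluorescence read-out.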

Test [19] in a line: p53 small molecule agonists, cell-based qHTS assay with human liver microsomes: qHTS cell viability counter screen (AID 1963579). Also: nearly all actives have a fitted effect of over 45% in size. Put shortly:
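Metabolic activation used human liver microsomes and NADPH, both 0.5 mg/mL final, over 16 hours at 37 C on p53RE-bla cells (4,000/well). Cytotoxicity measured by CellTiter-Glo luminescence, 30 min at room temperature.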

A short description of test [20]: p53 small molecule agonists, cell-based qHTS assay: qHTS cell viability counter screen (AID 1963581). Also: nearly all actives have a fitted effect of over 45% in size. In short, it runs like this:
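Counter screen read by CellTiter-Glo luminescence (ATP content, 30 min at room temperature), run in the same wells as the beta-lactamase reporter read. HCT-116 p53RE-bla cells saw compounds for 16 h at 37 C.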

Each structure is given as a SMILES string. Inconclusive results are not listed. More than one record can exist for a structure, and the calls need not agree. Activity calls are given as the source filed them. Unless noted, calls follow the shape of the full dose curve.

Muscarinic acetylcholine receptor M1 (Homo sapiens), sequence (P11229 whole entry, looked up): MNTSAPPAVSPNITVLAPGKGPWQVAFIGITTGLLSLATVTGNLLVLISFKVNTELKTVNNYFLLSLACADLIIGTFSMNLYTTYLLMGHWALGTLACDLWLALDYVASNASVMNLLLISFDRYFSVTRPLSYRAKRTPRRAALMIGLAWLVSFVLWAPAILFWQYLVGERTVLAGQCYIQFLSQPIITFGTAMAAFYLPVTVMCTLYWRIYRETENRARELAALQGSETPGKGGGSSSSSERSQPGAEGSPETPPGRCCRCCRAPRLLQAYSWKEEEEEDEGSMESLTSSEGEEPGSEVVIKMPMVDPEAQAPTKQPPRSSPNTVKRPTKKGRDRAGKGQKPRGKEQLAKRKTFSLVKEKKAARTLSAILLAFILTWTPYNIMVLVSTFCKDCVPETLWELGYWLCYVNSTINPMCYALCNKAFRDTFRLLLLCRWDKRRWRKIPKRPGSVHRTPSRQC
D(2) dopamine receptor (Homo sapiens), sequence (P14416 whole entry, looked up): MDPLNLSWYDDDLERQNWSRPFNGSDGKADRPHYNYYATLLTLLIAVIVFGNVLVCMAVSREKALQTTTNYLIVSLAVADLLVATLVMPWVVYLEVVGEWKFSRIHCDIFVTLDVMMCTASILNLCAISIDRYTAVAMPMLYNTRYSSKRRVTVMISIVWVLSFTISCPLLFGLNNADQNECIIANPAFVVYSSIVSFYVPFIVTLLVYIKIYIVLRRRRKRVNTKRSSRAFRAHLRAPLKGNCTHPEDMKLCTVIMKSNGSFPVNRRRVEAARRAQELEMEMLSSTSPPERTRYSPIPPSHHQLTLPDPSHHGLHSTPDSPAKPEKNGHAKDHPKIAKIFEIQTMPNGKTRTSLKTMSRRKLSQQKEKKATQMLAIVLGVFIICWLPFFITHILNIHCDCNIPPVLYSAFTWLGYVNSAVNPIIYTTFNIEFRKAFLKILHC
Beta-2 adrenergic receptor (Homo sapiens), sequence (P07550 whole entry, looked up): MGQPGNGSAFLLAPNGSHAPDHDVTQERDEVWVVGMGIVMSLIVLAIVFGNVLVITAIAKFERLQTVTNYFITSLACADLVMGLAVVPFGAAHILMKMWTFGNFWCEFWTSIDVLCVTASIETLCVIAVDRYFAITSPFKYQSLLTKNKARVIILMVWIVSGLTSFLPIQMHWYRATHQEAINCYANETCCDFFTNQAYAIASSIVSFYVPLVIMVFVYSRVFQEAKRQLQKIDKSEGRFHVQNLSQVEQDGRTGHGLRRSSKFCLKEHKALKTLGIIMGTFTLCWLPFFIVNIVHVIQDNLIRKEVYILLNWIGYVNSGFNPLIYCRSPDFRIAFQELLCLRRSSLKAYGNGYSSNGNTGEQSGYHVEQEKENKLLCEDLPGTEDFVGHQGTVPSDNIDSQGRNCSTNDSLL

Take `COc1c2ccoc2cc2oc(=O)ccc12`: the Potency result in test [1], in [2], in test [3], in [4], in test [5] and in test [6] was “inactive” each time. Further, the Potency result in [7], in test [8], in test [9], in test [10], in [11] and in test [12] was “inactive” throughout. Also, the Potency result in test [13], in [14], in test [15], in test [16] and in test [17] was “inactive” in each case.
On to `COC(=O)C1=C(C)NC(C)=C(C(=O)OCC(C)C)C1c1ccccc1[N+](=O)[O-]` (centres undefined), for which the Potency result in test [1], in test [3], in test [4], in test [18], in test [19] and in test [6] was “inactive” in each case. Further, the Potency entry in test [20], in test [7], in test [13], in [14] and in test [16] was “inactive” in each case. Also, the Potency in test [2] is 24.3 µM (active) and inactive; in test [15], 11.9 µM (active).
`CC(=O)c1ccc2c(c1)CCCC2`: the Potency result in test [1], in test [2], in test [3], in [4], in test [18] and in [19] was “inactive” each time. The Potency entry in [6], in test [20], in test [7], in [9], in [10] and in test [11] was “inactive” in each case. The Potency result in test [12], in test [14], in [15], in test [16] and in test [17] was “inactive” in each case.
For `O=c1cccc[nH]1`, the Potency entry in test [1], in test [2], in test [3], in [4], in test [5] and in test [18] was “inactive” in each case. Besides, the Potency result in test [19], in test [20], in test [7], in [8], in [9] and in test [10] was “inactive” in each case. For the same compound, the Potency entry in test [11], in test [12], in test [13], in test [14], in [15] and in test [16] was “inactive” throughout. In addition, the Potency result in [17] is “inactive”.
With `C=CCc1cc(OC)c(O)c(C(=O)NCCO)c1`, the Potency result in [1], in test [2], in test [3], in test [4], in [5] and in [18] was “inactive” each time. Further, the Potency entry in [19], in test [20], in test [7], in [9], in test [10] and in test [11] was “inactive” in each case. Also, the Potency entry in test [12], in test [13], in test [14], in test [15], in test [16] and in [17] was “inactive” each time.
As to `C=C(C)[C@@H]1CC[C@@H](C)C[C@@H]1O`, the Potency entry in test [1], in [2], in [3], in [4], in test [18] and in test [19] was “inactive” throughout. The Potency result in test [6], in test [20], in test [7], in test [8], in [9] and in [10] was “inactive” in each case. The Potency result in [11], in test [12], in test [13], in test [14], in [15] and in test [16] was “inactive” throughout. For the same compound, in test [17], the Potency entry was “inactive”.
Consider `c1ccc2sc(SSN3CCOCC3)nc2c1`, for which the Potency was 30.6 µM (active) in test [1] and 24.3 µM (active) in [2]. Also, the Potency result in test [3], in [4], in test [19], in test [6], in test [20] and in [8] was “inactive” in each case. Besides, the Potency entry in test [10], in test [11], in test [12], in [13], in test [14] and in [15] was “inactive” in each case. In addition, the Potency result in test [16] and in test [17] was “inactive” throughout.
